Structures are written as SMILES. Counter-ions that a name gives are not always drawn.

The test system of this experiment is primary human hepatic stellate cells (donor 1). Put plainly: COL1A1 mRNA fold change vs DMSO (normalised to PSMB2); higher = more COL1A1 expression, active = hit call of the paper. The following applies: 48 h. Here is the method:
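Secondary qRT-PCR screen in primary human HSCs (donor 1), 384-well plates, with compounds dispensed in quadruplicate and incubated for 48 h. Cells-to-CT lysates were used for multiplexed TaqMan qPCR of ACTA2 or COL1A1 with PSMB2 as reference. Fold changes versus DMSO come from a linear model (Ct_gene ~ Ct_PSMB2 + plate + chemical). A hit is defined as COL1A1 and ACTA2 FC <0.5 (FDR <0.05) with PSMB2 between 0.2 and 2.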
Regarding `COc1ccc2[nH]cc(C3=CCNCC3)c2c1` (33.3333 µM), the “COL1A1 mRNA fold change” value was 2.45 (inactive).

Take `CCN1CCN(C(=O)Cc2ccc(Nc3ncc(F)c(Nc4ccc(C(=O)Nc5ccccc5Cl)cc4)n3)cc2)CC1` [Aurora A Inhibitor I] (33.3333 µM): the “COL1A1 mRNA fold change” value is 0.0414 (inactive).

For `Fc1cc(F)c2c(c1)[C@H]1C=CC[C@H]1C(c1cccnc1)N2` (some centres not stated) [Golgicide A] (33.3333 µM), the “COL1A1 mRNA fold change” value is 0.111 (active).

As to `O=c1[nH]c2ccccc2n1C1CCN(CCCC(c2ccc(F)cc2)c2ccc(F)cc2)CC1` [Pimozide] (33.3333 µM), the “COL1A1 mRNA fold change” value is 0.027 (inactive).

As for `CN1[C@@H]2CC[C@H]1C[C@@H](OC(c1ccc(F)cc1)c1ccc(F)cc1)C2` [3 α-Bis-(4-fluorophenyl) methoxytropane hydrochloride] (33.3333 µM), the “COL1A1 mRNA fold change” value was 1.54 (inactive).

Consider `O=[N+]([O-])/C=C/c1ccc2c(c1)OCO2` (3.7 µM), for which the “COL1A1 mRNA fold change” value is 0.638 (inactive).

As to `CO[C@H]1CC[C@@H](O[C@H]2C[C@H]([C@]3(C)CC[C@]4(C[C@H](O)[C@@H](C)[C@@H]([C@@H](C)/C=C(\C)C(=O)[C@H](C)C[C@H](C)C(=O)O)O4)O3)O[C@]3(O[C@@H]([C@H]4O[C@@](O)(CO)[C@H](C)C[C@@H]4C)C[C@@H]3C)[C@@H]2C)O[C@@H]1C` [Nanchangmycin] (11.1 µM), the “COL1A1 mRNA fold change” value is 0.223 (active).

As to `O=C1C2CCN(CC2)C1(CO)CO` (90 µM), the “COL1A1 mRNA fold change” value is 1.07 (inactive).

With `C[C@]12CC[C@H](O)C[C@H]1CC[C@@H]1[C@@H]2CC[C@]2(C)[C@@H](C3=CC(=O)OC3)CC[C@]12O` [Digitoxigenin] (33.3333 µM), the “COL1A1 mRNA fold change” value is 0.099 (active).

For `CN(C(=O)Cc1ccc(Cl)c(Cl)c1)[C@H](CN1CCCC1)c1ccccc1` [ICI-199,441 hydrochloride] (33.3333 µM), the “COL1A1 mRNA fold change” value is 0.743 (inactive).

As to `CC1=NCCc2c1[nH]c1cc(O)ccc21` [Harmalol hydrochloride dihydrate] (24.4333 µM), the “COL1A1 mRNA fold change” value is 1.24 (inactive).

Regarding `CC1=C(O)C(=O)C=C2C1=CC=C1[C@@]2(C)CC[C@@]2(C)[C@@H]3C[C@](C)(C(=O)O)CC[C@]3(C)CC[C@]12C` [Celastrol] (3.33333 µM), the “COL1A1 mRNA fold change” value was 1.09 (inactive).

For the molecule `C[C@@H]1O[C@@H](O[C@H]2C[C@@H](O)[C@]3(CO)[C@H]4[C@H](O)C[C@]5(C)[C@@H](C6=CC(=O)OC6)CC[C@]5(O)[C@@H]4CC[C@]3(O)C2)[C@H](O)[C@H](O)[C@H]1O` [Ouabain] (33.3333 µM), the “COL1A1 mRNA fold change” value is 0.0962 (active).

As to `C[C@H](N)Cn1ccc2cc(F)c(Cl)cc21` [Ro 60-0175 fumarate] (33.3333 µM), the “COL1A1 mRNA fold change” value was 2.21 (inactive).

As for `CC[C@H]1CN2CCc3cc(OC)c(OC)cc3[C@@H]2C[C@@H]1C[C@H]1NCCc2cc(OC)c(OC)cc21` [Emetine] (12.0333 µM), the “COL1A1 mRNA fold change” value was 0.216 (active).

With `CC1=C(CC/C(C)=C/CCC2=CC[C@H](C3=CC(=O)O[C@H]3O)O[C@H]2O)C(C)(C)CCC1` [Manoalide] (40 µM), the “COL1A1 mRNA fold change” value is 0.236 (active).

Take `CCCCCCCCCCCCCC(=O)O[C@@H]1[C@@H](C)[C@@]2(O)[C@@H](C=C(CO)C[C@]3(O)C(=O)C(C)=C[C@@H]23)[C@@H]2C(C)(C)[C@]12OC(C)=O` [Phorbol 12-myristate 13-acetate] (27.0333 µM): the “COL1A1 mRNA fold change” value was 0.71 (inactive).

As to `CC(C(=O)OC1CC2CCC(C1)N2C)c1ccc(Br)cc1` (configuration not stated) [PG-9 maleate] (33.3333 µM), the “COL1A1 mRNA fold change” value was 0.598 (inactive).

On to `CN[C@@H]1C[C@H]2O[C@@](C)([C@@H]1OC)n1c3ccccc3c3c4c(c5c6ccccc6n2c5c31)C(=O)NC4` [staurosporine] (35.6667 µM), for which the “COL1A1 mRNA fold change” value is 0.11 (inactive).

As to `COc1ccc2c(c[n+](C)c3c4cc5c(cc4ccc23)OCO5)c1OC` (6.66667 µM), the “COL1A1 mRNA fold change” value was 0.204 (inactive).

On to `CCN(CC)CCO[C@H]1CC[C@@]2(C)C(=CC[C@@H]3[C@@H]2CC[C@]2(C)C(=O)CC[C@@H]32)C1` (33.3333 µM), for which the “COL1A1 mRNA fold change” value was 0.921 (inactive).

As for `O=C1/C(=C/c2ccccc2)C[C@@]2(O)[C@H]3Cc4ccc(O)c5c4[C@@]2(CCN3CC2CC2)[C@H]1O5` [BNTX maleate] (33.3333 µM), the “COL1A1 mRNA fold change” value was 0.233 (inactive).

Source of the values: the supplement of paper PMC9135407.
